Our source for the outcome and AC50 values is PubChem BioAssay (EPA / NIEHS).

Inconclusive results are not listed. The source made the active and inactive calls. How the source made its calls: active means hit-call score of the fitted dose curve at least 0.9, where 1 is the maximum; inconclusive means response in the unintended direction; inactive means score below 0.9.

Assay [1] can be described thus: TOX21_p53_BLA_p3_viability: Viability Assessment in the Tox21 HCT-116 p53 Agonism Beta-lactamase Assay, Phase 3 (AID 2283593).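 Further: cells exposed to compound for 16 h before reading.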 The gist of the method:
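HCT-116 cells (4000/well) rested 5 h at 37C, then got DMSO compounds by pin tool (217-fold dilution) for 16 h at 37C, 5% CO2. After the bla read, CellTiter-Glo was added and luminescence read at 30 min, room temperature.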

The target of assay [2] is Cellular tumor antigen p53 (Homo sapiens) (UniProt P04637). The experiment in a line: TOX21_p53_BLA_p3_ratio: Tox21 HCT-116 p53 Agonism Beta-lactamase Assay, Ratio, Phase 3 (AID 2283596). The gist of the method:
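Cells were seeded at 4000/well, rested 5 h at 37C, then dosed with DMSO compound solutions (217-fold dilution) for 16 h. CCF4-AM substrate was loaded for 2 h at room temperature, and the 460/530 nm emission ratio was fitted for gain of signal versus DMSO.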

Assay [3] is described as follows: TOX21_p53_BLA_p4_viability: Viability Assessment in the Tox21 HCT-116 p53 Agonism Beta-lactamase Assay, Phase 4 (AID 2283597).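 Further: hits lower the luminescence signal meaning cytotoxicity.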 An outline of the steps: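 In this multiplexed secondary endpoint, HCT116 cells (4000 per well, compound at 5 h, 16 h treatment) received CellTiter-Glo after the beta-lactamase read. Luminescence after 30 min RT reflects ATP, and falling signal marks cytotoxicity.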

Assay [4] addresses Cellular tumor antigen p53 (Homo sapiens) (UniProt P04637). The experiment in a line: TOX21_p53_BLA_p5_ratio: Tox21 HCT-116 p53 Agonism Beta-lactamase Assay, Ratio, Phase 5 (AID 2283599). The gist of the method:
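HCT-116 cells carrying a p53-inducible beta-lactamase reporter were seeded at 4000 cells/well and dosed after 5 h with compound in DMSO (217-fold dilution). After 16 h at 37C, CCF4-AM substrate was added for 2 h, and the 460/530 nm emission ratio was scored as gain-of-signal versus DMSO.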

Assay [5] in a line: TOX21_p53_BLA_p5_viability: Viability Assessment in the Tox21 HCT-116 p53 Agonism Beta-lactamase Assay, Phase 5 (AID 2283600). An outline of the steps: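 Here cell health was gauged by ATP levels in wells holding 4000 cells, each treated 16 h with DMSO-delivered compounds at 217-fold dilution; reduced luminescence marked toxicity.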
Assay [6] has as its target Cellular tumor antigen p53 (Homo sapiens) (UniProt P04637). The experiment in a line: TOX21_p53_BLA_p4_ratio: Tox21 HCT-116 p53 Agonism Beta-lactamase Assay, Ratio, Phase 4 (AID 2283601). An outline of the steps:
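HCT116 cells carrying an inducible beta-lactamase reporter were plated at 4000 cells/well, rested 5 h, then exposed to compounds in DMSO (217-fold dilution) for 16 h at 37C. CCF4-AM substrate was loaded 2 h at room temperature; 460/530 nm emission ratio scored gain-of-signal versus DMSO.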

A short description of assay [7]: Tanguay_ZF_120hpf_YSE_legacy: (Legacy) Oregon State University Tanguay Lab 120 Hour Post-fertilization zebrafish Assay for Yolk Sac Edema (AID 2283634).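 On AC50: actives raise the incidence of yolk sac edema above the DMSO baseline.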 The gist of the method:
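Single dechorionated embryos were held in sealed plates at 28C with test chemical (0.64% DMSO final) from 6 hpf until 120 hpf. Edema of the yolk sac was then recorded as a binary endpoint; non-mortality endpoints were skipped for dead embryos.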

Assay [8] can be described thus: Tanguay_ZF_120hpf_AXIS_legacy: (Legacy) Oregon State University Tanguay Lab 120 Hour Post-fertilization zebrafish Assay for Body Axis Malformation (AID 2283635).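 On AC50: potency for an increased fraction of larvae scored with body axis malformation.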 An outline of the steps:
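Each dechorionated embryo was exposed alone from 6 hpf, with DMSO at 0.64% (vol/vol) and trimethyltin chloride 5 uM as positive control. Axis malformation was recorded at 120 hpf unless the embryo had died.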

Assay [9] can be described thus: Tanguay_ZF_120hpf_EYE_legacy: (Legacy) Oregon State University Tanguay Lab 120 Hour Post-fertilization zebrafish Assay for Eye Malformation (AID 2283636).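 Further: binary presence or absence of eye malformation scored by brightfield in 120 hpf larvae.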 An outline of the steps:
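Static waterborne exposure of dechorionated zebrafish embryos (strain Tropical 5D), 6 to 120 hpf, sealed plates at 28C, 0.64% DMSO vehicle. Eye malformation is scored as a binary endpoint, with gain of signal analysed relative to DMSO.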

Assay [10] is described as follows: Tanguay_ZF_120hpf_SNOU_legacy: (Legacy) Oregon State University Tanguay Lab 120 Hour Post-fertilization zebrafish Assay for Snout Malformation (AID 2283637). The gist of the method:
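Dechorionated zebrafish, individually housed from 6 hpf in covered, sealed wells at 28C with 0.64% DMSO vehicle, were examined at 120 hpf for snout malformation. Responses were binary and analysed positive-direction relative to DMSO.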

Assay [11] in a line: Tanguay_ZF_120hpf_JAW_legacy: (Legacy) Oregon State University Tanguay Lab 120 Hour Post-fertilization zebrafish Assay for Jaw Malformation (AID 2283638).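 On AC50: active means more embryos with jaw malformation than DMSO controls.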 The gist of the method:
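Wild-type 5D embryos, chorion removed at 4 hpf, dosed singly from 6 hpf; 28C static, sealed, foil-covered, to 120 hpf. Endpoint: jaw defect yes/no (brightfield); mortality excludes scoring.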

Assay [12] in a line: Tanguay_ZF_120hpf_OTIC_legacy: (Legacy) Oregon State University Tanguay Lab 120 Hour Post-fertilization zebrafish Assay for Otic Vesicle Malformation (AID 2283639). The gist of the method:
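Binary scoring of otic vesicle defects at 120 hpf in zebrafish (Tropical 5D) held under static exposure at 28C, sealed and shaded, with final DMSO 0.64%. Embryos dying by 24 or 120 hpf excluded; fitted positively against DMSO.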

The nature of assay [13]: Tanguay_ZF_120hpf_PE_legacy: (Legacy) Oregon State University Tanguay Lab 120 Hour Post-fertilization zebrafish Assay for Pericardial Edema (AID 2283640).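 On AC50: potency for increased incidence of pericardial edema versus DMSO baseline.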 An outline of the steps:
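Zebrafish larvae are exposed from early development to 120 hpf at 28C, with 0.64% DMSO final. Each surviving larva receives a yes/no pericardial edema call by brightfield imaging, analysed relative to the DMSO baseline.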

A short description of assay [14]: Tanguay_ZF_120hpf_SOMI_legacy: (Legacy) Oregon State University Tanguay Lab 120 Hour Post-fertilization zebrafish Assay for Somite Malformation (AID 2283647). An outline of the steps:
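Somitogenesis defects are recorded as binary calls in whole larvae at 120 hpf after continuous static chemical exposure starting at 6 hpf in dechorionated 5D embryos. DMSO serves as negative control and baseline.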

A short description of assay [15]: Tanguay_ZF_120hpf_PFIN_legacy: (Legacy) Oregon State University Tanguay Lab 120 Hour Post-fertilization zebrafish Assay for Pectoral Fin Malformation (AID 2283648).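 Further: each larva judged yes or no for fin defect by brightfield with dead larvae skipped.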 An outline of the steps: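 Scoring of pectoral fin malformation was binary, made at 120 hpf on larvae exposed statically from 6 hpf after enzymatic chorion removal. Activity was fitted upward relative to DMSO controls at 0.64% (vol/vol).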

Assay [16] in a line: Tanguay_ZF_120hpf_CFIN_legacy: (Legacy) Oregon State University Tanguay Lab 120 Hour Post-fertilization zebrafish Assay for Caudal Fin Malformation (AID 2283649). The gist of the method:
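Single dechorionated 5D wild-type embryos are dosed at 6 hpf (final DMSO 0.64%) and held statically at 28C. Caudal fin malformation is recorded as present or absent at 120 hpf under brightfield, excluding dead embryos.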

Assay [17] is described as follows: TOX21_p53_BLA_p2_viability: Viability Assessment in the Tox21 HCT-116 p53 Agonism Beta-lactamase Assay, Phase 2 (AID 2283591).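 Further: compound exposure lasted 16 h at 37 °C; actives lower the ATP signal meaning cytotoxicity.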 The gist of the method:
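HCT-116 p53-bla cells (4000/well) rested 5 h at 37C, then received compounds in DMSO (217-fold dilution) for 16 h at 37C, 5% CO2. After the CCF4 read, CellTiter-Glo was added; ATP luminescence was read after 30 min at room temperature.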

A short description of assay [18]: Tanguay_ZF_120hpf_BRAI_legacy: (Legacy) Oregon State University Tanguay Lab 120 Hour Post-fertilization zebrafish Assay for Brain Malformation (AID 2283641). An outline of the steps: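 Static exposure of staged wild-type embryos until 120 hpf, kept at 28C with light excluded and final DMSO of 0.64% (vol/vol). Presence or absence of brain malformation was noted under brightfield; mortality precluded scoring.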

Assay [19] in a line: Tanguay_ZF_120hpf_MORT_legacy: (Legacy) Oregon State University Tanguay Lab 120 Hour Post-fertilization zebrafish Assay for Mortality (AID 2283633). An outline of the steps: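 Single dechorionated Tropical 5D embryos were held with test chemical (0.64% DMSO final) from 6 to 120 hpf at 28C under foil. Deaths at 24 or 120 hpf were recorded as binary calls, analysed for increase over DMSO controls.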

Cellular tumor antigen p53 (Homo sapiens), sequence (P04637 whole entry, looked up): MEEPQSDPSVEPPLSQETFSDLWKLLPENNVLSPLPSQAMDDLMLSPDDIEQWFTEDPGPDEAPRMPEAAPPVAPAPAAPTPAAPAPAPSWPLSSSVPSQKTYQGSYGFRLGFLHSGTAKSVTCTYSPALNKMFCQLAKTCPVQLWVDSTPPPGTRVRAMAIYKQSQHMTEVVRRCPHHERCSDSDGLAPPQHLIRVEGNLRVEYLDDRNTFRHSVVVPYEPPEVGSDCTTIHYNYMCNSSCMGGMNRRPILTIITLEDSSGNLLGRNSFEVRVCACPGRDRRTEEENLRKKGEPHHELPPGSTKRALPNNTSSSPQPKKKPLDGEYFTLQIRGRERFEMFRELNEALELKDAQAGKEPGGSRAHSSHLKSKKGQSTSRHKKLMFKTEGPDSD

In the case of `Cc1ccc(N=C=O)cc1N=C=O`, the molecule was classed as inactive in assay [1], in assay [2], in assay [3], in [4], in assay [5] and in assay [6]. For the same molecule, the outcome in assay [7], in [8], in assay [9], in [10], in assay [11] and in assay [12] was inactive. Also, the result in [13], in assay [14], in [15] and in assay [16] was inactive.

With `CCOC(=O)[C@]1(c2ccccc2)Oc2ccccc2[C@@H]1N`, the molecule was classed as inactive in assay [7], in [8], in [9], in assay [11], in assay [12] and in assay [13]. In [14], the call was inactive.

As for `CO[C@@H]1[C@H](OC(=O)NC(=O)CCl)CC[C@]2(CO2)[C@H]1[C@@]1(C)O[C@@H]1CC=C(C)C`, the outcome in assay [1], in assay [2], in assay [3], in assay [4], in [8] and in assay [9] was inactive. For the same molecule, the outcome in assay [12], in assay [14], in assay [15] and in assay [16] was inactive. Moreover, the figures for the AC50 in assay [7], in assay [11] and in assay [13] were 0.0035 µM (active), 0.0405 µM (active) and 0.0102 µM (active), respectively.

As to `Cn1cc(-c2ccccc2)c(=O)c(-c2cccc(C(F)(F)F)c2)c1`, the call in [17], in assay [2], in assay [4], in assay [6], in assay [7] and in assay [8] was inactive. For the same molecule, the molecule was called inactive in [9], in assay [10], in [11], in [12], in assay [13] and in assay [18]. Further, the call in assay [14], in assay [15] and in assay [16] was inactive.

In the case of `CCCSC(=O)N(CCC)CCC`, the result in assay [2], in [3], in assay [4], in [5], in [7] and in assay [8] was inactive. In addition, the call in assay [9], in assay [11], in [12], in assay [13], in [14] and in assay [15] was inactive. The result in [16] was inactive.

Turning to `CCN(CC)CCO`, the result in [17], in assay [2], in assay [3], in assay [4], in [5] and in assay [6] was inactive. Besides, the outcome in assay [19], in [7], in [8], in [9], in assay [12] and in [13] was inactive. The outcome in assay [14], in assay [15] and in [16] was inactive.

Take `O=C(Nc1ccccc1)c1ccccc1I`: the molecule was classed as inactive in [19], in assay [18] and in assay [14]. Further, the AC50 was 51.3 µM (active) in assay [7]; 10.5 µM (active) in [9]; 50.4 µM (active) in assay [11]; 48 µM (active) in assay [12]; 43.5 µM (active) in assay [13]; 47.3 µM (active) in assay [15]. For the same molecule, in [16], the half-maximal activity concentration (AC50) was 45 µM (active).

Regarding `CC(C)COC(=O)c1ccccc1C(=O)OCC(C)C`, the outcome in [7], in assay [8], in assay [12], in assay [13] and in assay [16] was inactive. Moreover, the half-maximal activity concentration (AC50) was 30.5 µM (active) in [9], 29.7 µM (active) in [11], 50.6 µM (active) in [14] and 45.5 µM (active) in [15].

In the case of `Clc1ccccc1Cl`, the result in [7], in [8], in assay [9], in assay [10], in [11] and in [12] was inactive. Also, the molecule was called inactive in [13], in assay [14], in assay [15] and in [16].

With `CCNS(=O)(=O)C(F)(F)C(F)(F)C(F)(F)C(F)(F)C(F)(F)C(F)(F)C(F)(F)C(F)(F)F`, in [19], the molecule was called inactive. For the same molecule, the AC50 in assay [7] was 43 µM (active); in [8], 55.9 µM (active); in [9] it was 53.6 µM (active); in assay [11], 41.5 µM (active); in [12], 46.9 µM (active); in assay [13], 53.8 µM (active). Further, the AC50 was 45.5 µM (active) in assay [18], 9.56 µM (active) in assay [14] and 48.4 µM (active) in assay [15].
